Screening data deposited in PubChem BioAssay by several laboratories.
The list is not random: actives were taken first. Their share in the collection is about 4%.
RecA splice inh: inhibitors of M. tuberculosis RecA intein splicing; hit rate 0.75% among 290,000; AID 2221; P9WHJ3; inhibition, % (no concentration beside the values); cell-free RecA intein splicing, fluorescence; in the data active = inhibition above about 30%; inconclusive = no clear call, values can overlap the other calls
Target sequence (P9WHJ3 whole entry, looked up, canonical isoform): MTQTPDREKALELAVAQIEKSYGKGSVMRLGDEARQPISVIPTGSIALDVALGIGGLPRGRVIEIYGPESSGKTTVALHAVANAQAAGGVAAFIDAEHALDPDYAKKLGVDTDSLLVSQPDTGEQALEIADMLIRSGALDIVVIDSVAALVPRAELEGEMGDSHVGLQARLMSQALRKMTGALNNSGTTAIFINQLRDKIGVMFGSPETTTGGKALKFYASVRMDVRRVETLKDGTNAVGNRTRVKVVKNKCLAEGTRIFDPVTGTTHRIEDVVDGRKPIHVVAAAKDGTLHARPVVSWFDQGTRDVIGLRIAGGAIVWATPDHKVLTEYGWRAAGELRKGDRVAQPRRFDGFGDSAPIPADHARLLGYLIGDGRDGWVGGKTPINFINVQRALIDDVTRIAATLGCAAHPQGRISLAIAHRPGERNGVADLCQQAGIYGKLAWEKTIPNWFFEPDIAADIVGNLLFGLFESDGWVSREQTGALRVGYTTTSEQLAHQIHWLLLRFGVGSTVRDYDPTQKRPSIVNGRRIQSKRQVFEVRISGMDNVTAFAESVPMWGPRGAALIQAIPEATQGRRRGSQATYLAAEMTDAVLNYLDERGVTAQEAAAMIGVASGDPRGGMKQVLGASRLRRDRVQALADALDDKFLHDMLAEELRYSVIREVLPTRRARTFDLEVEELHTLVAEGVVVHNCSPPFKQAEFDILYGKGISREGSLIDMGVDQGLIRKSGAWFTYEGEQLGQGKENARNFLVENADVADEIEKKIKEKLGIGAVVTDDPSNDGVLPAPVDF
Mtb bLac sens: beta-lactam sensitization of Mtb H37Rv; hit rate 0.27% among 330,000; inhibition, % at 25 µM; M. tuberculosis H37Rv growth with meropenem, percent inhibition; call rule not given here;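 also: growth measured after seven days incubation then overnight dye step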
FBA Mtb inh: inhibits M. tuberculosis FBA enzyme. purified M. tuberculosis FBA, fluorescence read-out. inhibition, % at 1 µM. hit rate 2.3% among 360,000. AID 588726
GDH-TPI counter-1: inhibits GDH-TPI coupling enzymes, artifact for Mtb FBA screen; GDH-TPI coupled enzyme counterscreen, NADH absorbance; inhibition, % at 4.8 µM; hit rate 1.2% among 360,000; in the data active = inhibition above about 30%
UGM FP inh: inhibitors of M. tuberculosis UDP-galactopyranose mutase; hit rate 0.06% among 320,000; AID 504406; purified UGM, fluorescence polarization probe displacement; P9WIQ1; inhibition, % at 10 µM; in the data active = inhibition above about 10%, passing the limit was not always enough; inconclusive = no clear call, values can overlap the other calls
Rv3671c inh: inhibitors of M. tuberculosis serine protease Rv3671c | P9WHR9 | inhibition, % at 5.96 µM | hit rate 0.048% among 320,000; in the data active = inhibition above about 38%;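 also: extracellular domain of Rv3671c used as enzyme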
Mtb FBA confirm: confirmation of M. tuberculosis fructose-bisphosphate aldolase inhibitors; shares compounds with FBA Mtb inh; purified M. tuberculosis FBA, fluorescence read-out; inhibition, % at 1 µM; hit rate 78% among 5,600
GDH-TPI counter-2: GDH-TPI inhibition counter-screen for FBA inhibitors; shares compounds with FBA Mtb inh; GDH-TPI coupled enzyme counterscreen, fluorescence; inhibition, % at 1 µM; hit rate 81% among 5,600; in the data active = inhibition above about 10%
Hits are given with their value; n = inactive; u = inconclusive; x = no result shown; + = active, no number. Rule as the data show it, unless noted: active = inhibition above about 27%; inactive = the rest.

SMILES	RecA splice inh	Mtb bLac sens	FBA Mtb inh	GDH-TPI counter-1	UGM FP inh	Rv3671c inh	Mtb FBA confirm	GDH-TPI counter-2
CSCCCNC(=S)N1CCN(c2ccc(C(C)=O)cc2)CC1	n	n	n	n	n	n	x	x
N=c1oc2ccccc2cc1C(=O)Nc1cccc(F)c1	n	n	n	n	n	n	x	x
CN(C)c1ccc(-c2ccnc3c2CC(C)(C(=O)NCc2ccccc2)O3)cc1 (stereo unspecified)	x	x	49	n	x	x	n	n
C[C@H]1CN([C@@H](C)CO)C(=O)CCCn2cc(nn2)CO[C@@H]1CN(C)C(=O)Nc1ccccc1C(F)(F)F	x	x	n	n	x	x	x	x
O=C(O)C(Oc1ccc2c(c1)oc(=O)c1ccccc12)c1ccccc1 (stereo unspecified)	n	n	92.1	n	n	n	36.9	30.3
COC(=O)C[C@H](NC(=O)Cn1cnc2c(NCc3ccccc3)ncnc21)C(=O)OC	x	x	n	n	x	x	x	x
Cc1nnc(C)n1N1C(=O)c2cccc3cccc(c23)C1=O	n	n	62	n	n	n	n	10
CN1CCN(CCCNC(=O)c2ccc(/C=C3\Oc4ccccc4N(Cc4ccccc4F)C3=O)cc2)CC1	n	n	55	n	n	n	n	n
COCc1nnc(NC(=O)c2ccc(S(=O)(=O)N3CCCc4ccccc43)cc2)o1	n	n	n	n	n	n	x	x
CCc1nc(Nc2ccncc2)c2oc3ccccc3c2n1	n	n	56.8	40.1	n	n	48.8	40.9
COc1ccccc1C(=O)NCCCNc1nc2cc(C)cc(C)c2cc1C#N	x	x	42	n	x	x	+	146
FC(F)(F)c1ccc(Sc2nnc(-c3cccs3)n2CC2CCCO2)nc1 (stereo unspecified)	n	n	83.2	n	n	n	98.5	68.8
O=C(c1ccccc1)n1ccc(-c2cnc(-c3ccccc3)s2)n1	n	n	95	n	n	n	73	58
COc1ccc(/C=C/C(=O)c2ccc([N+](=O)[O-])o2)cc1	n	n	n	n	n	n	x	x
O=C(NCCSc1ccc(Br)cc1)c1ccc2nc[nH]c2c1	n	n	n	n	n	n	x	x
CN1c2cccc3cccc(c23)N(C)C1(C)C	n	n	71.7	n	n	n	n	n
S=c1[nH]c(-c2ccccc2)cn1/N=C/c1ccc(Br)cc1	n	n	32.5	n	n	n	170.2	126.2
CC(C)C1NC(C(=O)O)Cc2c1[nH]c1ccccc21 (stereo unspecified)	n	n	45	n	n	n	164	142
Cc1ccc(S(=O)(=O)CCC(=O)OCC(=O)Nc2ccc(N3CCOCC3)cc2)cc1	n	n	n	n	n	n	x	x
COc1ccc(NC(=O)C(Sc2ccccc2)c2ccccc2)c(OC)c1 (stereo unspecified)	n	n	72	n	n	n	45	33
COc1ccc(CCNC(=O)CSC2=NS(=O)(=O)c3cc(F)ccc3N2)cc1OC	x	x	n	n	x	x	x	x
Cc1c(C(=O)O)sc2[nH]c(=O)n(Cc3ccccc3)c(=O)c12	n	n	n	n	n	n	x	x
COC(=O)c1cc(NC(=O)CN(C)Cc2ccccc2)cc(C(=O)OC)c1	n	n	34.5	n	n	n	n	22.1
CN(C)c1ccc2c(O)cc(=O)n(C)c2c1	n	n	37	n	n	n	29	25
O=c1cccc(-c2ccccc2)[nH]1	n	n	n	n	n	n	x	x
SMILES	RecA splice inh	Mtb bLac sens	FBA Mtb inh	GDH-TPI counter-1	UGM FP inh	Rv3671c inh	Mtb FBA confirm	GDH-TPI counter-2
CCCOC(=O)C1=C(C)NC2=C(C(=O)CC(C)(C)C2)C1c1cccnc1 (stereo unspecified)	x	n	36	n	n	n	+	+
Cc1csc(NC(=O)c2nc3nccc(C)n3n2)n1	n	n	n	n	n	n	x	x
COCc1cc(C)nc(Oc2ccccc2)c1C#N	n	n	n	n	n	n	x	x
Cc1ccc(S(=O)(=O)Nc2ccccc2C(=O)NCc2cccnc2)cc1	n	n	51	n	n	n	59	48
CC1(C(=O)NCCc2ccccc2)Cc2c(-c3ccc4c(c3)OCO4)ccnc2O1 (stereo unspecified)	x	x	46.2	n	x	x	59.1	41.0
NC(=O)c1cccc2cc3ccccc3cc12	n	n	37	n	n	n	n	n
CCN1CCN(CCCNC(=O)c2cc3c(=O)[nH]c4ccccc4c3s2)CC1	n	n	89	n	n	n	n	n
COc1ccccc1CN1CC(C(=O)NCCCCc2ccccn2)CCC1=O (stereo unspecified)	x	x	n	n	x	x	x	x
COC(CNC(=O)c1ccc2nc(-c3ccccc3)c(-c3ccccc3)nc2c1)OC	n	n	n	n	n	n	x	x
CN1CCN(CCCNC(=O)c2cc3c(-c4ccc(Cl)cc4)nn(C)c3s2)CC1	n	n	28	n	x	n	62	57
O=C(CCn1c(=O)oc2ccc(Cl)cc21)N1CCN(Cc2ccccc2)CC1	n	n	n	n	n	n	x	x
Cn1c(C(=O)NCCCN2CCOCC2)cc2c(=O)n(C)c3ccccc3c21	n	n	n	n	n	n	x	x
CC(C)CNC(=S)N(CCCO)Cc1cc2cc3c(cc2[nH]c1=O)OCO3	x	n	33	n	n	n	148	98
COCCNC(=O)C1CCCN(Cc2ccc(C)cc2)CC1 (stereo unspecified)	x	x	n	n	x	x	x	x
Cc1cc(=O)oc2c(C)c(OCC(=O)N3CCC(C(=O)O)(c4ccccc4)CC3)ccc12	n	n	35	n	n	n	n	n
CCN1C(=O)c2cccc3c(S(=O)(=O)N(C(C)=O)c4ccc(OC(C)=O)cc4)ccc1c23	x	n	53	n	n	n	+	+
CC(C)c1ccc(-n2nc3ccc(N)cc3n2)cc1	n	n	71.1	n	n	n	100.6	67.1
Nc1nc2nc(-c3ccc(F)cc3)cc(C(F)(F)F)n2n1	n	n	41	n	n	n	50	40
O=C(CCCC(=O)NCC1CCCO1)NCC1CCCO1 (stereo unspecified)	n	n	n	n	n	n	x	x
O=C(Nc1ccc(F)cc1)c1ccc2snnc2c1	n	n	46	n	n	n	122	114
Cc1ccc(CSCc2nc3ccccc3[nH]2)cc1	n	x	n	n	x	x	x	x
COc1ccc(C(=O)Oc2ccc3ccc(=O)oc3c2)cc1	n	n	n	n	n	n	x	x
